Measurements taken from ChEMBL document CHEMBL1157539, “Thousands of chemical starting points for antimalarial lead identification” (Nature, 2010).

What was measured:
Type in all cases: functional
[1] = tested on: Plasmodium falciparum; test: GSK_TCMDC: Inhibition of Plasmodium falciparum 3D7 in whole red blood cells, using parasite LDH activity as an index of growth. Test compounds present at 2uM
[2] = tested on: Plasmodium falciparum; test: GSK_TCMDC: Inhibition of Plasmodium falciparum Dd2 in whole red blood cells, using parasite LDH activity as an index of growth. Test compounds present at 2uM
[3] = tested on: HepG2; test: GSK_TCMDC: Percent inhibition of human HepG2 cell line. Test compounds present at 10uM.

## O=C(/C=C/c1ccc(Cl)c(Cl)c1)NCCCCCN1CCC(NC(=S)Nc2ccc(Cl)cc2Cl)CC1
[1]
  Inhibition: 99%
[2]
  Inhibition: 47%
[3]
  Inhibition: 53%

## CC(=O)Nc1ccc(CN2CCC(NC(=O)c3ccc(-c4cccc(C(F)(F)F)c4)s3)CC2)cc1.O=C(O)C(F)(F)F
[1]
  Inhibition: 100%
[2]
  Inhibition: 16%
[3]
  Inhibition: 35%

## Cn1c(NC(=O)C2CCCN(C(=O)c3ccc(O)c(-c4ccc(Cl)c(Cl)c4)c3)C2)nc2ccccc21 (configuration not stated)
[1]
  Inhibition: 98%
[2]
  Inhibition: 99%
[3]
  Inhibition: 0%

## Cc1cc(Nc2cccc(C(F)(F)F)c2)nc(Nc2cccc(C(F)(F)F)c2)n1
[1]
  Inhibition: 100%
[2]
  Inhibition: 73%
[3]
  Inhibition: 0%

## O=C(Nc1cccc(-c2ccc(-c3nc4cc(F)ccc4[nH]3)cc2)c1)Nc1ccc(Cl)c(Cl)c1
[1]
  Inhibition: 100%
[2]
  Inhibition: 49%
[3]
  Inhibition: 79%

## COc1ccc(CNC(=O)NC2CCN(c3ccnc(Nc4cc(OC)c(OC)c(OC)c4)n3)C2)cc1 (configuration not stated)
[1]
  Inhibition: 91%
[2]
  Inhibition: 90%
[3]
  Inhibition: 0%

## COCCNCc1ncsc1-c1ccc2c(Nc3cc(O)ccc3C)ccnc2c1
[1]
  Inhibition: 100%
[2]
  Inhibition: 40%
[3]
  Inhibition: 9%

## CC(C)CNC(=O)c1cncc(-c2cccc(CNC3Cc4ccccc4C3)c2)c1.O=C(O)C(F)(F)F
[1]
  Inhibition: 100%
[2]
  Inhibition: 19%
[3]
  Inhibition: 4%

## CN1CCN(CCNc2c3ccccc3nc3ccc4ccccc4c23)CC1.Cl
[1]
  Inhibition: 99%
[2]
  Inhibition: 99%
[3]
  Inhibition: 22%

## CN1CCC(N2CCN(Cc3ccc(-c4cccc(-c5nc6ccccc6[nH]5)c4)cc3)CC2)CC1.O=C(O)C(F)(F)F
[1]
  Inhibition: 99%
[2]
  Inhibition: 100%
[3]
  Inhibition: 48%

## COc1ccccc1C(=O)C1CCCN(C(=O)c2ccccc2C(F)(F)F)C1 (configuration not stated)
[1]
  Inhibition: 91%
[2]
  Inhibition: 84%
[3]
  Inhibition: 0%

## COc1ccc2ncc(Cl)c(CCN3CC[C@@H](CNCc4cc5c(cn4)OCS5)C3)c2n1.Cl
[1]
  Inhibition: 99%
[2]
  Inhibition: 31%
[3]
  Inhibition: 22%

## CCCO[C@H](C(=O)OC)[C@@H](CC1Cc2ccccc2C1)C(=O)NCCC1=CCCCC1
[1]
  Inhibition: 93%
[2]
  Inhibition: 57%
[3]
  Inhibition: 6%

## CSc1cccc(NC(=O)c2cc3ccccc3oc2=O)c1
[1]
  Inhibition: 92%
[2]
  Inhibition: 75%
[3]
  Inhibition: 0%
